Assay [1] in a line: NCI Yeast Anticancer Drug Screen. Data for the rad50 strain (AID 155).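 Further: 0% = growth of vehicle-only cultures of the same strain.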 To be noted: S. cerevisiae rad50 strain growth inhibition, active compounds read high; at 50.0 µM unless noted. In a few lines: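 Cells are treated with compound, grown, and their growth is then scored against vehicle-only cultures of the same repair-deficient yeast strain.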
Assay [2] is described as follows: NCI Yeast Anticancer Drug Screen. Data for the mec2-1 strain (AID 157). To be noted: S. cerevisiae mec2-1 strain, active compounds read high; at 50.0 µM unless noted. In a few lines: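 Compounds were applied to mec2-1 yeast cells. Their growth was then compared with that of vehicle-treated cultures to give growth inhibition.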
Assay [3] is described as follows: NCI Yeast Anticancer Drug Screen. Data for the sgs1 mgt1 strain (AID 161).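 Further: 0% = growth of cultures given vehicle only.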 Particulars: S. cerevisiae sgs1 mgt1 strain, active compounds read high; at 50.0 µM unless noted. In a few lines:
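Percent growth inhibition was derived by comparing compound-exposed mutant yeast with vehicle-exposed cultures. The strain carries alterations in DNA damage repair.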

Assay [4] in a line: NCI Yeast Anticancer Drug Screen. Data for the cln2 rad14 strain (AID 165).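 Further: 0% = growth equal to vehicle treated cultures.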 To be noted: S. cerevisiae cln2 rad14 strain, active compounds read high; at 50.0 µM unless noted. An outline of the steps:
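Strain: cln2 rad14 yeast, altered in cell cycle control and DNA damage repair. Read-out: growth inhibition vs vehicle.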

A short description of assay [5]: NCI Yeast Anticancer Drug Screen. Data for the bub3 strain (AID 167). Particulars: S. cerevisiae bub3 mutant strain, active compounds read high; at 50.0 µM unless noted. In a few lines:
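Part of a panel of yeast mutants defective in DNA damage repair or cell cycle regulation. Each strain is grown with compound, and inhibition is calculated relative to solvent-treated cultures.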

Assay [6] in a line: NCI Yeast Anticancer Drug Screen. Data for the mlh1 rad18 strain (AID 175). Particulars: S. cerevisiae mlh1 rad18 strain growth inhibition, active compounds read high; at 50.0 µM unless noted. An outline of the steps:
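A repair-deficient yeast strain is exposed to test compound, and growth is scored relative to vehicle-treated controls.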

Structures are written as SMILES. This is part of a sample that, as a whole, favours compounds with a hit. Of some 79,000 tested, about 15% had one in any assay. A number with no mark means an inactive call. Calls of active or inactive are those of the source. No stated cut-off is given here; in the data, active means growth inhibition above about 70%; inactive means the rest. Where a SMILES comes first, the peptide text is derived from it. [ ]: non-standard residue; d: D form. The star is where a group is joined. ξ: configuration not given here. ξF = NC(Cc1ccccc1)C(=O)O; Cbz = O=C(OCc1ccccc1)*; Aib = CC(C)(N)C(=O)O

For the molecule `CC(CC(=O)O)(CC(=O)O)C(=O)O`, the growth inhibition is 16.1% in assay [1]; -17.9% in assay [2]; -28.9% in assay [3]; 12.6% in assay [4]; -29.4% in assay [5]; -22.9% in assay [6].
For `Nc1nc2c(c(=O)[nH]1)N(C=O)C(CCNc1ccc(C(=O)NC(CCC(=O)O)C(=O)O)cc1)CN2` (stereo unspecified), the growth inhibition in assay [1] was 5.35%; in assay [2], -12.2%; in assay [3], 2.55%; in assay [4] it was -12.6%; in assay [5] it was 9%; in assay [6] it was 3.25%.
For `O=c1[nH]nc(Cc2ccccc2)n1CCO`, the growth inhibition in assay [1] is 13.2%; in assay [2], 2.65%; in assay [3], 18.1%; in assay [4] it was 1.3%; in assay [5], 8.9%; in assay [6], -43.4%.
For `O=C(NC(CO)Cc1ccccc1)OCc1ccccc1` (stereo unspecified), the growth inhibition in assay [1] is -4.15%; in assay [2], -5.25%; in assay [3], 0%; in assay [4], 5.45%; in assay [5] it was 8.1%; in assay [6], -7.65%.
For `S=C1NCN2CCN(CC2)CNC(=S)C(=S)NCN2CCN(CC2)CNC1=S`, the growth inhibition is 39.2% in assay [1]; 40.6% in assay [2]; 13% in assay [3]; 55.8% in assay [4]; 48.9% in assay [5]; 57.6% in assay [6].
With `CCNc1cccc(C)c1`, the growth inhibition in assay [1] is 28.9%; in assay [2], -10.7%; in assay [3], -16.2%; in assay [4], -33.8%; in assay [5], 12.8%; in assay [6], 23.1%.
For the molecule `CC(CCCCCOC(=O)Nc1ccccc1)OC(=O)Nc1ccccc1` (stereo unspecified), the growth inhibition in assay [1] was 6.2%; in assay [2], -12.3%; in assay [3], -3.1%; in assay [4], 0.75%; in assay [5], 1.15%; in assay [6], 2.6%.
For `Cc1cccc(C)c1NS(=O)(=O)c1ccc(Cl)cc1`, the growth inhibition in assay [1] is 91.8% (active); in assay [2], 84.4% (active); in assay [3] it was 68.7%; in assay [4], 91.7% (active); in assay [5], 94% (active); in assay [6], 90.4% (active).
For the molecule `CC(C)(C)CC(=O)NC1CCCCC1`, the growth inhibition is -6.55% in assay [1]; -5.8% in assay [2]; 12.2% in assay [3]; -23.1% in assay [4]; 3.4% in assay [5]; 13.7% in assay [6].
Consider `C=CC(=O)NC12CC3CC(CC(C3)C1)C2`, for which the growth inhibition is -4.45% in assay [1]; -0.3% in assay [2]; -8.1% in assay [3]; -23.9% in assay [4]; -15.6% in assay [5]; 0.05% in assay [6].
On to `O=C(O)/C=C/C(=O)NCCCCCCNC(=O)/C=C/C(=O)O`, for which the growth inhibition was 4.55% in assay [1]; -26.4% in assay [2]; 2% in assay [3]; -8.7% in assay [4]; -16.9% in assay [5]; -15.1% in assay [6].
For `CC(=O)Nc1cc(Cl)ccc1F`, the growth inhibition is 14.1% in assay [1]; -6.15% in assay [2]; 12.4% in assay [3]; -7.1% in assay [4]; -0.7% in assay [5]; 17.9% in assay [6].
For `CCc1ccc(NS(=O)(=O)c2ccccc2[N+](=O)[O-])cc1`, the growth inhibition in assay [1] is 31.9%; in assay [2], 42.6%; in assay [3] it was 61.8%; in assay [4], 25.3%; in assay [5], 50.9%; in assay [6], 65.5%.
Turning to `CS(=O)(=O)OCC(Br)C(Br)COS(C)(=O)=O` (stereo unspecified), the growth inhibition in assay [1] is 2.8%; in assay [2], 5.2%; in assay [3], 7.7%; in assay [4], 26.4%; in assay [5], -5.3%; in assay [6], 10.2%.
On to `O=C(Nc1ccc(F)cc1)c1ccc([N+](=O)[O-])cc1`, for which the growth inhibition was 0.5% in assay [1]; -1% in assay [2]; 36.1% in assay [3]; -9.6% in assay [4]; 19% in assay [5]; 8.15% in assay [6].
For `Nc1ncnc2c1ncn2C1OC(CSCC(F)(F)F)C(O)C1O` (stereo unspecified), the growth inhibition is -4.05% in assay [1]; -11.8% in assay [2]; -8.65% in assay [3]; 26.6% in assay [4]; -7.8% in assay [5]; -11.4% in assay [6].
For `O=C(Cc1ccc(CC(=O)NCCCCc2ccccc2)cc1)NCCCCc1ccccc1`, the growth inhibition in assay [1] was 0.75%; in assay [2], -3.25%; in assay [3], -14.9%; in assay [4], -8.85%; in assay [5], -7.9%; in assay [6], 13.1%.
In the case of `COc1cc(OC)c(/C=N/N=C(\N)NO)c(OC)c1`, the growth inhibition in assay [1] is -8.95%; in assay [2] it was 12.2%; in assay [3], -0.7%; in assay [4] it was 9.65%; in assay [5] it was -1.15%; in assay [6] it was -9.75%.
In the case of `O=C(Nc1ccc(Cl)cc1[N+](=O)[O-])Oc1ccc(C2CCCCC2)cc1`, the growth inhibition was 98.2% (active) in assay [1]; 94.3% (active) in assay [2]; 98% (active) in assay [3]; 87% (active) in assay [4]; 98% (active) in assay [5]; 97.5% (active) in assay [6].
With `N#CCCC1(CCC#N)CCCC(CCC#N)(CCC#N)C1=O`, the growth inhibition in assay [1] is 2%; in assay [2], 7.6%; in assay [3] it was 2.15%; in assay [4] it was -51.5%; in assay [5], 16.8%; in assay [6], 11.2%.
For the molecule `COC(=O)C(C)(C)NC(=O)C(Cc1ccccc1)NC(=O)C(C)(C)NC(=O)OCc1ccccc1` (stereo unspecified) (Cbz-[Aib]-[ξF]-[Aib]-OMe), the growth inhibition in assay [1] was 18.9%; in assay [2] it was 4.8%; in assay [3] it was -6.2%; in assay [4], 23.1%; in assay [5], 12.4%; in assay [6], -1.2%.
